Test results taken from the supplement of paper PMC10849652.
Targets with a hit are over-represented here; the source holds about 8,800 in all. About 0.5% of all pairs of compound and target were hits.

Columns and labels:
Experiment in all cases: log2 fold change, soluble protein after heating vs DMSO (PISA); higher = thermal stabilisation; K562 lysate, 10 uM; active = over 0.2 and 3.5 SD of the protein, either way, in both replicates (recomputed)
[1] = compound: CCCS(=O)(=O)Nc1ccc(F)c(C(=O)c2c[nH]c3ncc(-c4ccc(Cl)cc4)cc23)c1F [vemurafenib]
Summary of the method: (§1)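 Pellets of K562 cells were dounce-homogenised in PBS pH 7.4 with 1 mM MgCl2, and the crude extract was held at 1 mg/mL protein for a 30 min treatment with 10 μM compound. Aliquots were heated for 3 min over 48°C-58°C and pooled before NP-40 was added to 0.5% at 4°C. The supernatant from 21,000xg for 90 min was quantified by TMTpro 16plex LC-MS/MS with channel sums equalised. Values are reported from duplicates as log-two fold change in thermal stability relative to solvent controls.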

[2] = compound: CCCS(=O)(=O)Nc1ccc(F)c(C(=O)c2c[nH]c3ncc(Cl)cc23)c1F
Summary of the method: as §1

[3] = compound: CCN(CCCOc1ccc2c(Nc3cc(CC(=O)Nc4cccc(F)c4)[nH]n3)ncnc2c1)CCOP(=O)(O)O [barasertib]
Summary of the method: as §1

[4] = compound: CC[C@@H]1C(=O)N(C)c2cnc(Nc3ccc(C(=O)NC4CCN(C)CC4)cc3OC)nc2N1C1CCCC1
Summary of the method: as §1

[5] = compound: CC[C@@H]1C(=O)N(C)c2cnc(Nc3ccc(C(=O)N[C@H]4CC[C@H](N5CCN(CC6CC6)CC5)CC4)cc3OC)nc2N1C(C)C [volasertib]
Summary of the method: as §1

[6] = compound: CCn1c(C(=O)N(C2CC2)C2CC2)cc2c3c(ncn3C)c(Nc3cc(C)n(C)n3)nc21
Summary of the method: as §1

[7] = compound: CCn1cc(-c2ccnc3[nH]c(-c4cccc(CN(C)C)c4)cc23)c(-c2ccc(NC(=O)N(C)C)cc2)n1
Summary of the method: as §1

[8] = compound: CN1CCC(CNc2ccc3ncc(-c4cccc(OC(F)(F)F)c4)n3n2)CC1
Summary of the method: as §1

[9] = compound: CN1CCN(CCOc2cc(OC3CCOCC3)c3c(Nc4c(Cl)ccc5c4OCO5)ncnc3c2)CC1 [saracatinib]
Summary of the method: as §1

[10] = compound: CN1CCN(c2nc(C3=C(c4c[nH]c5ccccc45)C(=O)NC3=O)c3ccccc3n2)CC1 [sotrastaurin]
Summary of the method: as §1

Measured: log2 fold change

ZBTB33 (UniProt Q86T24)
active: [5] -0.673
inactive: [1] 0.01 | [2] -0.017 | [3] -0.199 | [4] -0.002 | [6] 0 | [7] 0.034 | [8] -0.008 | [9] 0.033 | [10] 0.015

VPS16 (UniProt Q9H269)
Chain of UniProt Q9H269 (Q9H269 whole entry, looked up): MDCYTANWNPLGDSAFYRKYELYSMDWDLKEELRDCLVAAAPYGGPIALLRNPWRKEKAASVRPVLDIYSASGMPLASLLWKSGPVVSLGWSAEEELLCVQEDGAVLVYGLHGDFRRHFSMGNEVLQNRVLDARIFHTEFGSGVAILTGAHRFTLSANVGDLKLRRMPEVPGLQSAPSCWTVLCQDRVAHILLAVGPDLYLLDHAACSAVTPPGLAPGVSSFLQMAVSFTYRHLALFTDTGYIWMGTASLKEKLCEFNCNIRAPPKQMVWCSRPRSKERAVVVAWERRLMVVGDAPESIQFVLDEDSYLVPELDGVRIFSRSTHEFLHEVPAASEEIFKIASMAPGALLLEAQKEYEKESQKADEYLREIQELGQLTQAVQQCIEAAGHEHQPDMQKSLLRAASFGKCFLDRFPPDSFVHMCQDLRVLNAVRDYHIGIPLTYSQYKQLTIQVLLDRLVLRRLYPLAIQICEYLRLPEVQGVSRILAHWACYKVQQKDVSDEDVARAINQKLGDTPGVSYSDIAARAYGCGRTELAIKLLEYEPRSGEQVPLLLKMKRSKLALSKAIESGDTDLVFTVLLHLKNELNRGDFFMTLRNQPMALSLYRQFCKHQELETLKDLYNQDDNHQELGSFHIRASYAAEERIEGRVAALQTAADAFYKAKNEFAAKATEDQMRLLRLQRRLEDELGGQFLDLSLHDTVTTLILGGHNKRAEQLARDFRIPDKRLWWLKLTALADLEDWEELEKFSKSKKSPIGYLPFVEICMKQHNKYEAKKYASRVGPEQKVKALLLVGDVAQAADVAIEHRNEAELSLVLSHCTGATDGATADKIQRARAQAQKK
inactive: [1] 0.038 | [2] 0.009 | [3] 0.007 | [4] 0.063 | [5] -0.04 | [6] 0.028 | [7] -0.049 | [8] -0.015 | [9] -0.017 | [10] -0.002

ZNF609 (UniProt O15014)
inactive: [1] 0.165 | [2] 0.033 | [3] 0.027 | [4] 0.011 | [5] 0.005 | [6] 0.022 | [7] -0.014 | [8] 0.064 | [9] 0.004 | [10] 0.013

VAV1 (UniProt P15498)
inactive: [1] 0.032 | [2] -0.017 | [3] 0.022 | [4] -0.041 | [5] -0.002 | [6] -0.041 | [7] -0.114 | [8] 0.035 | [9] -0.011 | [10] -0.021

WAC (UniProt Q9BTA9)
inactive: [1] 0.018 | [2] 0.051 | [3] 0.077 | [4] 0 | [5] -0.003 | [6] 0.051 | [7] 0.061 | [8] 0.024 | [9] 0.013 | [10] -0.002

ZMYM2 (UniProt Q9UBW7)
Chain of UniProt Q9UBW7 (Q9UBW7 whole entry, looked up): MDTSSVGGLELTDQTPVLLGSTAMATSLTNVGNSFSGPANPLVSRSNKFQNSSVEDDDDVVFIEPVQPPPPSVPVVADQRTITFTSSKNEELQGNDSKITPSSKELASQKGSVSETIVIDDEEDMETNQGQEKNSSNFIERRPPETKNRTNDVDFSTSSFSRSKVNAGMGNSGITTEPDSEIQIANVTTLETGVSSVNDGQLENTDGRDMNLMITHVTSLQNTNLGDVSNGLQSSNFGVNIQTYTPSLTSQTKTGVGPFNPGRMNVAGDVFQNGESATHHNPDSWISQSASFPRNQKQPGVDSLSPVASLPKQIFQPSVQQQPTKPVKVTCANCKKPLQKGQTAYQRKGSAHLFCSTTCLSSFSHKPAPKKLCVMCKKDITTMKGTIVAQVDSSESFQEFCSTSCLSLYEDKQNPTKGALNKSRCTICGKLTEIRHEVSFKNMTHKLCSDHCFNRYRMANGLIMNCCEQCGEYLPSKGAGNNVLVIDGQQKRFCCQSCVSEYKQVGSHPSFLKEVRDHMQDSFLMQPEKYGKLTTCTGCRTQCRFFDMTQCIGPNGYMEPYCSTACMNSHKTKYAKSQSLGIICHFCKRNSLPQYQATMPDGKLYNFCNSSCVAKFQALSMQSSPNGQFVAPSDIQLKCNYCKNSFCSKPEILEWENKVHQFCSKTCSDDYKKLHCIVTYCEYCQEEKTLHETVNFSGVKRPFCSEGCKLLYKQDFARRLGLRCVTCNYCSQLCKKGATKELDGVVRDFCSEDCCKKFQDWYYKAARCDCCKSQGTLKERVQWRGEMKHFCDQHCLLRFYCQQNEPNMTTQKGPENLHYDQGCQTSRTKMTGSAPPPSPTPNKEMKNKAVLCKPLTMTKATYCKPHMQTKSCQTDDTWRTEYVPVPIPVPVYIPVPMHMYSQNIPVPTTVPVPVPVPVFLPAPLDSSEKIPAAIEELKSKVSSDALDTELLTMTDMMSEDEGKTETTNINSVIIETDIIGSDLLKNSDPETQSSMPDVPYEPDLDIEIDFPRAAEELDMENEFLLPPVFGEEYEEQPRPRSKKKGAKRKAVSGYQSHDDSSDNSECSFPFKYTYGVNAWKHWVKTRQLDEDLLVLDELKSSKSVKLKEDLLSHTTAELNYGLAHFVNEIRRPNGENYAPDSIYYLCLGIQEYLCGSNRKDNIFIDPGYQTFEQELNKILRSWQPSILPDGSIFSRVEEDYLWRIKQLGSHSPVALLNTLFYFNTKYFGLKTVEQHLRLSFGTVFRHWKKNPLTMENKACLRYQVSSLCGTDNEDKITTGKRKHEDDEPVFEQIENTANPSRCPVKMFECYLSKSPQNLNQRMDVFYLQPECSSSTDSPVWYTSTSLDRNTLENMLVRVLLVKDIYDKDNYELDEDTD
inactive: [1] 0.004 | [2] 0.101 | [3] -0.016 | [4] -0.034 | [5] -0.253 | [6] -0.119 | [7] 0.025 | [8] -0.196 | [9] 0.018 | [10] -0.008

XPOT (UniProt O43592)
Chain of UniProt O43592 (O43592 whole entry, looked up): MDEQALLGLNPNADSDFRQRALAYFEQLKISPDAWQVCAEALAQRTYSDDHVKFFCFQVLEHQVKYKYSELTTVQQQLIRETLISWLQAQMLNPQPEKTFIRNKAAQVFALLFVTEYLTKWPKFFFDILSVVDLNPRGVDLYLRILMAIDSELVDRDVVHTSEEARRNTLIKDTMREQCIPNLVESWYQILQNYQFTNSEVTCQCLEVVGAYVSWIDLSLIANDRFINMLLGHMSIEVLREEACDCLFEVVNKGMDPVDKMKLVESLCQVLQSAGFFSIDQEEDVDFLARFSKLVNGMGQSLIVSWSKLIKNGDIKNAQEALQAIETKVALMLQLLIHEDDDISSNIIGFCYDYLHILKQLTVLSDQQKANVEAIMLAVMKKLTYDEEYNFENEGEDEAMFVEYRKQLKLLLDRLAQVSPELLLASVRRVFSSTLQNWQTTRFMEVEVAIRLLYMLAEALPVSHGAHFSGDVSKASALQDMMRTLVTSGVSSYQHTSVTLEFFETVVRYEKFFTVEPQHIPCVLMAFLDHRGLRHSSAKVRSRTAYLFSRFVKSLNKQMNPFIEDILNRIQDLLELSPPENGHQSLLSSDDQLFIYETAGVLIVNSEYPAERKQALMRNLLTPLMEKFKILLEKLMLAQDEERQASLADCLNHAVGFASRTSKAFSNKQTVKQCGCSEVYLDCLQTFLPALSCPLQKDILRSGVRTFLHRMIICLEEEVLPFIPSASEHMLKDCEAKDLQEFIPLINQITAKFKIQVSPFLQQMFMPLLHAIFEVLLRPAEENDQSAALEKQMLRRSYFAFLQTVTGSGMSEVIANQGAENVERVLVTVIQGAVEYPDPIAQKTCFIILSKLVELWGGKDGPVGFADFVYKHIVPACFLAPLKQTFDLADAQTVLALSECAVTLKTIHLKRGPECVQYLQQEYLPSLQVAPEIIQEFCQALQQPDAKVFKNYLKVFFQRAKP
inactive: [1] -0.023 | [2] 0.014 | [3] 0.011 | [4] -0.097 | [5] -0.047 | [6] 0.036 | [7] -0.065 | [8] -0.001 | [9] -0.005 | [10] 0.002

ZNF598 isoform 3 (UniProt Q86UK7)
inactive: [1] 0.022 | [2] 0.036 | [3] 0.019 | [4] 0.067 | [5] -0.032 | [6] 0.017 | [7] -0.011 | [8] 0.001 | [9] -0.008 | [10] 0.014

WDR91 (UniProt A4D1P6)
Chain of UniProt A4D1P6 (A4D1P6 whole entry, looked up): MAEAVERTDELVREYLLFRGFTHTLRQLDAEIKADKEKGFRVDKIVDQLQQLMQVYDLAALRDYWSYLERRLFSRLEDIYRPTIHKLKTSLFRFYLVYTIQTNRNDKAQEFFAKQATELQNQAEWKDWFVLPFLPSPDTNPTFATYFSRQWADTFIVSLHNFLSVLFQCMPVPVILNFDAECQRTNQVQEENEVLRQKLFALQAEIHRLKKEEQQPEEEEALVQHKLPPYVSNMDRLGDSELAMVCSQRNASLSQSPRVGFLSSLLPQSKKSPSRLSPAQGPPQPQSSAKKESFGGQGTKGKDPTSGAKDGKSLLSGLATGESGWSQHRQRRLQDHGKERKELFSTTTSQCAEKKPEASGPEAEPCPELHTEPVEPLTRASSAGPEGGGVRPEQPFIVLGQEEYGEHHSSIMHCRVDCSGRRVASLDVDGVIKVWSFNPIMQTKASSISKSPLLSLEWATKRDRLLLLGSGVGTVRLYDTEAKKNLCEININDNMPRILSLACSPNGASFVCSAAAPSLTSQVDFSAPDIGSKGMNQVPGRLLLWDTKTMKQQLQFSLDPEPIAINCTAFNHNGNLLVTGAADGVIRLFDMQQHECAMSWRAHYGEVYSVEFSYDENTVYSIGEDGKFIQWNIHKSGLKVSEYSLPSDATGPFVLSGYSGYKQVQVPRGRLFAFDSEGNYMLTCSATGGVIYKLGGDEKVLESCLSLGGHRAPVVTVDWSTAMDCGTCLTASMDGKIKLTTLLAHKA
inactive: [1] -0.096 | [2] 0.028 | [3] 0.046 | [4] -0.043 | [5] -0.023 | [6] 0.055 | [7] -0.01 | [8] 0.041 | [9] 0.067 | [10] 0.019

VASP (UniProt P50552)
Chain of UniProt P50552 (P50552 whole entry, looked up): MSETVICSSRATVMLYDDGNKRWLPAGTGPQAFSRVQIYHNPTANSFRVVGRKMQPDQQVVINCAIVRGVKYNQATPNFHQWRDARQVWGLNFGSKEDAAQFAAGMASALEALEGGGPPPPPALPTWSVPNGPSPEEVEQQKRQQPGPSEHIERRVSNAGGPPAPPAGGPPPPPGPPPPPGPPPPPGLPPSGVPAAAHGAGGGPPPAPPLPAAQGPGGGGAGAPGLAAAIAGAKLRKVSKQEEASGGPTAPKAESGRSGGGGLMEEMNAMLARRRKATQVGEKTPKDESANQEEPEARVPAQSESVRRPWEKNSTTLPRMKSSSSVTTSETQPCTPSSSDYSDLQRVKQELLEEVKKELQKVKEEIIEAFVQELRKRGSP
inactive: [1] -0.012 | [2] -0.011 | [3] -0.069 | [4] -0.022 | [5] -0.008 | [6] 0.009 | [7] 0.006 | [8] -0.009 | [9] 0.007 | [10] -0.004

YME1L1 (UniProt Q96TA2)
Chain of UniProt Q96TA2 (Q96TA2 whole entry, looked up): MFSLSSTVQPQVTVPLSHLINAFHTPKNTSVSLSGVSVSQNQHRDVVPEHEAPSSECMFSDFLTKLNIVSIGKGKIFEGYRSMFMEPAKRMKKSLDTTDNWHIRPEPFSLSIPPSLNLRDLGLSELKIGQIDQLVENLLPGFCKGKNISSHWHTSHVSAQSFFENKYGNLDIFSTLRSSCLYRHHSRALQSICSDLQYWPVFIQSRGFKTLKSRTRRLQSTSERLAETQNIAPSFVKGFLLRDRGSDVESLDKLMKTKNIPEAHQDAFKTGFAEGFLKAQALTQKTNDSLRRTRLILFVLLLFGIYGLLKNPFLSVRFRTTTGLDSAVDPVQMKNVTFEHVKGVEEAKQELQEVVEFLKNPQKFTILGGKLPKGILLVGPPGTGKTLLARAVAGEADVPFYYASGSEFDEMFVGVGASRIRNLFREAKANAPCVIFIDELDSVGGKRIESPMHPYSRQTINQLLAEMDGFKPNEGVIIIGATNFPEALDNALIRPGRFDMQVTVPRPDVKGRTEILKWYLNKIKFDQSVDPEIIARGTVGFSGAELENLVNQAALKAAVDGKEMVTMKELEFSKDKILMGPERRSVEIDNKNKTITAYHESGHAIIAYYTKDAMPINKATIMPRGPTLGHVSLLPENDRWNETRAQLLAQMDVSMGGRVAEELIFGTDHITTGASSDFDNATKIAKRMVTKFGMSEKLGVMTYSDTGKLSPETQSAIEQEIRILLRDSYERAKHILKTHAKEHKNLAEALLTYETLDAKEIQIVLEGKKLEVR
inactive: [1] 0.01 | [2] 0.011 | [3] 0.036 | [4] -0.008 | [5] -0.02 | [6] 0.035 | [7] 0.181 | [8] -0.088 | [9] 0.037 | [10] 0.055

USP9X (UniProt Q93008)
inactive: [1] -0.013 | [2] 0.014 | [3] 0.038 | [4] -0.065 | [5] -0.053 | [6] 0.033 | [7] -0.042 | [8] -0.036 | [9] 0.03 | [10] 0.007
